From the supplement of paper PMC10849652
Of roughly 8,800 targets only a part is listed; those with a hit were picked by preference. About 0.5% of all pairs of compound and target were hits.

Key:
Test in all cases: log2 fold change, soluble protein after heating vs DMSO (PISA); higher = thermal stabilisation; K562 lysate, 10 uM; active = over 0.2 and 3.5 SD of the protein, either way, in both replicates (recomputed)
[1] = compound: CCCS(=O)(=O)Nc1ccc(F)c(C(=O)c2c[nH]c3ncc(-c4ccc(Cl)cc4)cc23)c1F [vemurafenib]
Outline: (§1)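 Quantification was by TMTpro 16plex LC-MS/MS with equalised channel sums, applied to the supernatant after 21,000xg for 90 min. Samples were crude K562 extract at 1 mg/mL protein in PBS pH 7.4 with 1 mM MgCl2, treated with 10 μM compound for 30 min, heated for 3 min across 48°C-58°C, pooled and brought to 0.5% NP-40 at 4°C. Values are log-two fold changes in thermal stability relative to solvent controls, from duplicates.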

[2] = compound: CCCS(=O)(=O)Nc1ccc(F)c(C(=O)c2c[nH]c3ncc(Cl)cc23)c1F
Outline: as §1

[3] = compound: CCN(CCCOc1ccc2c(Nc3cc(CC(=O)Nc4cccc(F)c4)[nH]n3)ncnc2c1)CCOP(=O)(O)O [barasertib]
Outline: as §1

[4] = compound: CC[C@@H]1C(=O)N(C)c2cnc(Nc3ccc(C(=O)NC4CCN(C)CC4)cc3OC)nc2N1C1CCCC1
Outline: as §1

[5] = compound: CC[C@@H]1C(=O)N(C)c2cnc(Nc3ccc(C(=O)N[C@H]4CC[C@H](N5CCN(CC6CC6)CC5)CC4)cc3OC)nc2N1C(C)C [volasertib]
Outline: as §1

[6] = compound: CCn1c(C(=O)N(C2CC2)C2CC2)cc2c3c(ncn3C)c(Nc3cc(C)n(C)n3)nc21
Outline: as §1

[7] = compound: CCn1cc(-c2ccnc3[nH]c(-c4cccc(CN(C)C)c4)cc23)c(-c2ccc(NC(=O)N(C)C)cc2)n1
Outline: as §1

[8] = compound: CN1CCC(CNc2ccc3ncc(-c4cccc(OC(F)(F)F)c4)n3n2)CC1
Outline: as §1

[9] = compound: CN1CCN(CCOc2cc(OC3CCOCC3)c3c(Nc4c(Cl)ccc5c4OCO5)ncnc3c2)CC1 [saracatinib]
Outline: as §1

[10] = compound: CN1CCN(c2nc(C3=C(c4c[nH]c5ccccc45)C(=O)NC3=O)c3ccccc3n2)CC1 [sotrastaurin]
Outline: as §1

[11] = compound: CN1CC[C@H](c2c(O)cc(O)c3c(=O)cc(-c4ccccc4Cl)oc23)[C@H](O)C1 [alvocidib]
Outline: as §1

[12] = compound: CN1CCc2c(c3ccccc3n2Cc2ccc(C(=O)NO)cc2)C1 [Tubastatin A]
Outline: as §1

[13] = compound: CNC(=O)C1=CC=CC=C1NC2=NC(=NC=C2Cl)NC3=C(C=C(C=C3)N4CCOCC4)OC
Outline: as §1

[14] = compound: CNC(=O)c1ccc(Nc2ncc(C(F)(F)F)c(NCc3nccnc3N(C)S(C)(=O)=O)n2)cc1 [defactinib]
Outline: as §1

[15] = compound: CNc1nc(-c2ccc3c(N)n[nH]c3c2)cc(N2C[C@@H](C(=O)NC3CCCCC3)CC[C@H]2C)n1
Outline: as §1

[16] = compound: COC(=O)N[C@@H](C)CNc1nccc(-c2cn(C(C)C)nc2-c2cc(Cl)cc(NS(C)(=O)=O)c2F)n1 [encorafenib]
Outline: as §1

[17] = compound: COC(=O)[C@H](CCSC)NC(=O)C1=C(C=C(C=C1)NC[C@H](CS)N)C2=CC=CC=C2
Outline: as §1

[18] = compound: COc1cc(Nc2ncc3c(n2)-c2ccc(Cl)cc2C(c2c(F)cccc2OC)=NC3)ccc1C(=O)O [alisertib]
Outline: as §1

[19] = compound: COc1cc2nc(-c3cc(F)ccc3O)nc(N[C@@H]3CNC[C@H]3C(C)(C)O)c2cc1OC
Outline: as §1

[20] = compound: COc1cc2ncnc(Nc3ccc(F)c(Cl)c3)c2cc1OCCCN1CCOCC1 [gefitinib]
Outline: as §1

UniProt Q8NE86, sequence (Q8NE86 whole entry, looked up): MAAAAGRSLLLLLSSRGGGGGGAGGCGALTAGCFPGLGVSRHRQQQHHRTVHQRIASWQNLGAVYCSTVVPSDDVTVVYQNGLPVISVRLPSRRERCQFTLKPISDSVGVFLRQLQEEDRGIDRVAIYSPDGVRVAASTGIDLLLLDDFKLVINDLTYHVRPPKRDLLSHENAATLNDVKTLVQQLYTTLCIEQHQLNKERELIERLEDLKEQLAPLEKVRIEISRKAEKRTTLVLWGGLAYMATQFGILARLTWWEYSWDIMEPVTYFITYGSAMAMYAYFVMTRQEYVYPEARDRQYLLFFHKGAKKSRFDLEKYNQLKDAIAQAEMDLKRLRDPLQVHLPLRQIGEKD
UniProt Q08380, sequence (Q08380 whole entry, looked up): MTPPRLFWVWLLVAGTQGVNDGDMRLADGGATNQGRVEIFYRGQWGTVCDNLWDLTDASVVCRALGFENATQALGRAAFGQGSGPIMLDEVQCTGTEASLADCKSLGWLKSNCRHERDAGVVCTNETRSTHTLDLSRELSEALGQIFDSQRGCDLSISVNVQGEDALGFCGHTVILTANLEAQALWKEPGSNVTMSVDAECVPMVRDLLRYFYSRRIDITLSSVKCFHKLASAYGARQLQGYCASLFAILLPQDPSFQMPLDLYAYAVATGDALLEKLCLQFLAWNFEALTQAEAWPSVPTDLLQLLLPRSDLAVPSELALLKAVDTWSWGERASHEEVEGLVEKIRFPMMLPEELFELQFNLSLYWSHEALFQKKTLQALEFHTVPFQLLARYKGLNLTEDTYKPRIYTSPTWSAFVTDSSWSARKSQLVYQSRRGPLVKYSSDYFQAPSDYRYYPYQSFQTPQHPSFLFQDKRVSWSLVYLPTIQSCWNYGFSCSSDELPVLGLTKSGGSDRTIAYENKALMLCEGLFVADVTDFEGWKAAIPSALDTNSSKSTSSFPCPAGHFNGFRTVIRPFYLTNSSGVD
UniProt Q9Y4K4, sequence (Q9Y4K4 whole entry, looked up): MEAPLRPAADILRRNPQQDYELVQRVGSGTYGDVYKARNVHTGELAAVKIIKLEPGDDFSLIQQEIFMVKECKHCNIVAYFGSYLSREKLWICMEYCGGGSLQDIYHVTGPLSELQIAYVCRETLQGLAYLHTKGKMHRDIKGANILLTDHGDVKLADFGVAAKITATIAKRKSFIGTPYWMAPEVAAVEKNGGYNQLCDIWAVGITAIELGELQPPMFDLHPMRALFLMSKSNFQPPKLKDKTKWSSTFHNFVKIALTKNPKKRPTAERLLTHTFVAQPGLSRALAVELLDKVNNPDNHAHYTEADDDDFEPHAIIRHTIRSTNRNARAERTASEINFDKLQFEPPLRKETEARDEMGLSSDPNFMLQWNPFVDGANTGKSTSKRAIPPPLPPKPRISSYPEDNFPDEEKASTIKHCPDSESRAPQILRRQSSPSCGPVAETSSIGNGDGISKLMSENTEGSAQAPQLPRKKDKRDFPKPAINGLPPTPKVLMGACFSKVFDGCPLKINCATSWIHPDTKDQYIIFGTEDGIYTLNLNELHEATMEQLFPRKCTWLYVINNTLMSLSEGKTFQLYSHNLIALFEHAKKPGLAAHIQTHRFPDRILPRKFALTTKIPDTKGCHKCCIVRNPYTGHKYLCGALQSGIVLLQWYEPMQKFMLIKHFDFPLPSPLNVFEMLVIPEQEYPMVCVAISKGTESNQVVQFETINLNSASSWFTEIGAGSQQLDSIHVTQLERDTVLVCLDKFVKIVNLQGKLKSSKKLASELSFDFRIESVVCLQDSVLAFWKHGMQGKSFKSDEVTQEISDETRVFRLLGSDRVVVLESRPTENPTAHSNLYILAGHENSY
UniProt Q09328, sequence (Q09328 whole entry, looked up): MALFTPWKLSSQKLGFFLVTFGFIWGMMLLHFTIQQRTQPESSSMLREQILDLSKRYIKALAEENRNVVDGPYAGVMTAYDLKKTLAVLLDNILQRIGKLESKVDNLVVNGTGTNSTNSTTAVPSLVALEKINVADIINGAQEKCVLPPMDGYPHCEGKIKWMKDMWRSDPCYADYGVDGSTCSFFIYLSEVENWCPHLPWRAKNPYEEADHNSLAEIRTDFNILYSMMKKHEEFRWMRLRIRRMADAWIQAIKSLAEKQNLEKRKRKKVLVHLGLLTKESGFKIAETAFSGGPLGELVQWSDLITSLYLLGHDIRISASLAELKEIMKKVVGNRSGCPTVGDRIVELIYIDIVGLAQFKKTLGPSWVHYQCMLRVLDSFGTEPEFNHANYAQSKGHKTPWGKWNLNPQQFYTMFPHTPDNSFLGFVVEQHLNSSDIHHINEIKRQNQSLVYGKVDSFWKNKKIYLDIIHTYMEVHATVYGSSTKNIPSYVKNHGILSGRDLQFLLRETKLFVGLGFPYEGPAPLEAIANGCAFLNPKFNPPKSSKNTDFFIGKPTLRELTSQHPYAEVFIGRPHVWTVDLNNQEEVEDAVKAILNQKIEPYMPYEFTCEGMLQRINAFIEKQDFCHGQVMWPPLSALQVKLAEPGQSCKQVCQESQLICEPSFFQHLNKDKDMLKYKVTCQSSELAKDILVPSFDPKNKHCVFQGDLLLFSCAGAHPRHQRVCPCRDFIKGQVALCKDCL
UniProt Q9BTE3, sequence (Q9BTE3 whole entry, looked up): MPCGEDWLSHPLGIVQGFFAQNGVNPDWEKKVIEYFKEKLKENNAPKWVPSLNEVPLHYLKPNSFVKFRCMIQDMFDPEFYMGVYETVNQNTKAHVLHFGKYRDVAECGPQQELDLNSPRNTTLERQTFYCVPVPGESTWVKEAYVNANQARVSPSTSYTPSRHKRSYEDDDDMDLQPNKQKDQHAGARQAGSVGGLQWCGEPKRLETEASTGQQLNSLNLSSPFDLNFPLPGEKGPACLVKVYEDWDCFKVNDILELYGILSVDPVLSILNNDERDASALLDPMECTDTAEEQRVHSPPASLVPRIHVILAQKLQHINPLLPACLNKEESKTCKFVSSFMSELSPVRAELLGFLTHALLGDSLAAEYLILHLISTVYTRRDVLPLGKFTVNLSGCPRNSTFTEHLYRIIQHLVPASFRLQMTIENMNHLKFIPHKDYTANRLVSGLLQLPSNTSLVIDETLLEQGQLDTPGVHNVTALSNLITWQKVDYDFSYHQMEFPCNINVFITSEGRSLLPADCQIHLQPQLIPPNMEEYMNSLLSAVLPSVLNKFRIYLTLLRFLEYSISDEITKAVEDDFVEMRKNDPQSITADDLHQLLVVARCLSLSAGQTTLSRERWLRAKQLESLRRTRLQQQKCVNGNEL
UniProt Q14693, sequence (Q14693 whole entry, looked up): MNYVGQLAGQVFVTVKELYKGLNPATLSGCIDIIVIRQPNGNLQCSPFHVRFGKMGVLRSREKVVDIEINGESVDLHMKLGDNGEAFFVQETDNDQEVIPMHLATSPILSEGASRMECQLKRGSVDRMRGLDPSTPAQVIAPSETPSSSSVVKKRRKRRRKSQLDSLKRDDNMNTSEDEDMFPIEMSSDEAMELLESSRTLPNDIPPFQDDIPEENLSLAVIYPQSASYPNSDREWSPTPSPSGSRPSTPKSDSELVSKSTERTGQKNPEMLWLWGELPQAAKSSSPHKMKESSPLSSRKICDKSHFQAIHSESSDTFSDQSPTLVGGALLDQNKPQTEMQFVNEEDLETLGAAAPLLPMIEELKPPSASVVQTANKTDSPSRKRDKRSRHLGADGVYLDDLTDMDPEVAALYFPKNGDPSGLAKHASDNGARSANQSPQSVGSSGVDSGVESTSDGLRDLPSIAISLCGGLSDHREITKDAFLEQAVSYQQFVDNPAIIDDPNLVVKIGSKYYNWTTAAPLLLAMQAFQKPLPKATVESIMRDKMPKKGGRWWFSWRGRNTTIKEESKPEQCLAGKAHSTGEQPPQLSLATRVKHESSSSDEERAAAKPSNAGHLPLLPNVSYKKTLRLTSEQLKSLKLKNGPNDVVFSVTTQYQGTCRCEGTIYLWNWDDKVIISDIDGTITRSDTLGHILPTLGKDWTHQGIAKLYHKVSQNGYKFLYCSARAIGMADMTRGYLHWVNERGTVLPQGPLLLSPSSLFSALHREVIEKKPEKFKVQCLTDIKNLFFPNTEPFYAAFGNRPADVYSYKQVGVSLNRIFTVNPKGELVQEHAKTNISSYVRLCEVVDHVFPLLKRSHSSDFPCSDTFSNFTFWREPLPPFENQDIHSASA
UniProt Q9H8H3, sequence (Q9H8H3 whole entry, looked up): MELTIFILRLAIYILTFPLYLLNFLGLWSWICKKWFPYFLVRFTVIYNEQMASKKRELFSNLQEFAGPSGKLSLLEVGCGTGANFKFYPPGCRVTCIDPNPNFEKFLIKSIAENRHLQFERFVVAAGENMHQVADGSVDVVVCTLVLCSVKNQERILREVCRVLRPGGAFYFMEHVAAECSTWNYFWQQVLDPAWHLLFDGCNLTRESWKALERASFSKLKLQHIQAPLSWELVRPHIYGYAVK
UniProt Q16553, sequence (Q16553 whole entry, looked up): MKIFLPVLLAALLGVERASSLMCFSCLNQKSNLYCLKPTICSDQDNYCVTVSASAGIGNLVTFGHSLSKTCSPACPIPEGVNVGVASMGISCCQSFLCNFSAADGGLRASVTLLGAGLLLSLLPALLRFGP
UniProt Q9UI95, sequence (Q9UI95 whole entry, looked up): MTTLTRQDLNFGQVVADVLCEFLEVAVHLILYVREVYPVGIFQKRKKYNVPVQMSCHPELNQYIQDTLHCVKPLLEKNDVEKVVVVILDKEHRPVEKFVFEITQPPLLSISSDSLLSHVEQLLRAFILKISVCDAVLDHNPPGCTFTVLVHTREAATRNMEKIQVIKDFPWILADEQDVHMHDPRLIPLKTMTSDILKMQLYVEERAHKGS
UniProt P14174, sequence (P14174 whole entry, looked up): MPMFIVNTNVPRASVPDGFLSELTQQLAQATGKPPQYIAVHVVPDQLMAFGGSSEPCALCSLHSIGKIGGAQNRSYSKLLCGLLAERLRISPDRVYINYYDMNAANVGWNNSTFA

Row | Target | log2 fold change [1] | log2 fold change [2] | log2 fold change [3] | log2 fold change [4] | log2 fold change [5] | log2 fold change [6] | log2 fold change [7] | log2 fold change [8] | log2 fold change [9] | log2 fold change [10] | log2 fold change [11] | log2 fold change [12] | log2 fold change [13] | log2 fold change [14] | log2 fold change [15] | log2 fold change [16] | log2 fold change [17] | log2 fold change [18] | log2 fold change [19] | log2 fold change [20]
1 | MIF (UniProt P14174) | 0.025 (inactive) | -0.047 (inactive) | -0.02 (inactive) | 0 (inactive) | -0.025 (inactive) | 0.021 (inactive) | -0.274 (inactive) | 0.084 (inactive) | 0.002 (inactive) | 0.002 (inactive) | -0.109 (inactive) | 0.545 (active) | 0.103 (inactive) | -0.05 (inactive) | -0.145 (inactive) | -0.028 (inactive) | -0.013 (inactive) | 0.005 (inactive) | -0.006 (inactive) | 0.068 (inactive)
2 | LPIN1 isoform 7 (UniProt Q14693) | -0.057 (inactive) | 0.065 (inactive) | 0.1 (inactive) | -0.057 (inactive) | -0.002 (inactive) | -0.003 (inactive) | -0.052 (inactive) | -0.05 (inactive) | 0.024 (inactive) | 0.028 (inactive) | -0.054 (inactive) | -0.05 (inactive) | -0.006 (inactive) | 0.003 (inactive) | -0.1 (inactive) | 0.089 (inactive) | -0.064 (inactive) | -0.028 (inactive) | 0.007 (inactive) | -0.04 (inactive)
3 | MCU (UniProt Q8NE86) | 0.011 (inactive) | 0.017 (inactive) | 0.077 (inactive) | -0.085 (inactive) | -0.033 (inactive) | -0.049 (inactive) | -0.062 (inactive) | -0.099 (inactive) | 0.04 (inactive) | 0.017 (inactive) | 0.011 (inactive) | 0.045 (inactive) | 0.026 (inactive) | 0.037 (inactive) | -0.067 (inactive) | 0.016 (inactive) | -0.035 (inactive) | 0.01 (inactive) | -0.063 (inactive) | -0.091 (inactive)
4 | LZTR1 (UniProt Q8N653) | 0.026 (inactive) | -0.118 (inactive) | 0.081 (inactive) | 0.002 (inactive) | -0.125 (inactive) | -0.012 (inactive) | 0 (inactive) | -0.047 (inactive) | -0.031 (inactive) | 0.065 (inactive) | 0.178 (inactive) | -0.168 (inactive) | -0.001 (inactive) | -0.036 (inactive) | -0.012 (inactive) | -0.039 (inactive) | 0.174 (inactive) | -0.047 (inactive) | 0.137 (inactive) | 0.091 (inactive)
5 | MCMBP isoform 2 (UniProt Q9BTE3) | -0.039 (inactive) | 0.081 (inactive) | -0.096 (inactive) | 0.059 (inactive) | -0.004 (inactive) | 0.047 (inactive) |  |  | -0.036 (inactive) | -0.015 (inactive) |  | -0.142 (inactive) | 0.102 (inactive) | 0.089 (inactive) | 0.199 (inactive) | -0.015 (inactive) | 0.124 (inactive) | 0.067 (inactive) | -0.091 (inactive) | -0.082 (inactive)
6 | LY6E (UniProt Q16553) | 0.068 (inactive) | 0.026 (inactive) | -0.02 (inactive) | -0.055 (inactive) | 0.022 (inactive) |  | -1.86 (active) | 0.533 (inactive) |  |  | -0.726 (inactive) |  |  | -0.024 (inactive) |  | 0.03 (inactive) | -0.005 (inactive) | 0.029 (inactive) | 0.016 (inactive) | -0.013 (inactive)
7 | MGAT5 (UniProt Q09328) | -0.254 (inactive) | -0.07 (inactive) | 0.062 (inactive) | -0.08 (inactive) | -0.065 (inactive) | 0.021 (inactive) | 0.094 (inactive) | -0.138 (inactive) | -0.036 (inactive) | 0.002 (inactive) | 0.056 (inactive) | -0.009 (inactive) | -0.011 (inactive) | -0.337 (active) | -0.026 (inactive) | 0.006 (inactive) | -0.095 (inactive) | 0.025 (inactive) | 0.054 (inactive) | -0.064 (inactive)
8 | LIMK1 (UniProt P53667) | 0.234 (inactive) | 0.179 (inactive) | 0.007 (inactive) | -0.195 (inactive) | -0.215 (inactive) | 0.108 (inactive) | -0.104 (inactive) | -0.028 (inactive) | -0.022 (inactive) | -0.15 (inactive) | -0.135 (inactive) | 0 (inactive) |  | -0.053 (inactive) | -0.085 (inactive) | 0.489 (active) | -0.086 (inactive) | -0.261 (inactive) | -0.203 (inactive) | 0.106 (inactive)
9 | KIF15 (UniProt Q9NS87) | -0.01 (inactive) | 0.045 (inactive) | 0.016 (inactive) | -0.018 (inactive) | -0.053 (inactive) | 0.036 (inactive) | 0.006 (inactive) | -0.036 (inactive) | 0.019 (inactive) | 0 (inactive) | -0.002 (inactive) | -0.058 (inactive) | 0.006 (inactive) | -0.011 (inactive) | 0.006 (inactive) | 0.01 (inactive) | 0.121 (inactive) | -0.013 (inactive) | -0.014 (inactive) | 0.003 (inactive)
10 | LGALS3BP (UniProt Q08380) | -0.196 (inactive) | 0.01 (inactive) |  | 0.036 (inactive) | 0.044 (inactive) |  | 0.168 (inactive) | 0 (inactive) | 0.219 (inactive) | -0.067 (inactive) | -0.187 (inactive) |  | -0.234 (inactive) | -0.133 (inactive) | -0.571 (active) | 0.023 (inactive) | 0.082 (inactive) | -0.074 (inactive) | 0.092 (inactive) | 0.019 (inactive)
11 | MAST2 (UniProt Q6P0Q8) | 0.134 (inactive) | -0.062 (inactive) | 0.105 (inactive) | 0.068 (inactive) | 0.045 (inactive) | -0.127 (inactive) | 0.102 (inactive) | 0.06 (inactive) | 0.056 (inactive) | -0.024 (inactive) | -0.096 (inactive) | -0.06 (inactive) | 0.219 (inactive) | -0.009 (inactive) | -0.009 (inactive) | 0.114 (inactive) | 0.078 (inactive) |  | -0.002 (inactive) | 
12 | MAPK9 (UniProt P45984) | -0.016 (inactive) | -0.002 (inactive) | -0.025 (inactive) | -0.063 (inactive) | 0.006 (inactive) | -0.007 (inactive) | 0.084 (inactive) | -0.15 (inactive) | 0.002 (inactive) | -0.031 (inactive) | 0.028 (inactive) | -0.064 (inactive) | 0.44 (active) | 0.056 (inactive) | 0.006 (inactive) | 0.17 (inactive) | -0.019 (inactive) | -0.021 (inactive) | 0.006 (inactive) | 0.027 (inactive)
13 | METTL7A (UniProt Q9H8H3) | -0.08 (inactive) | 0.056 (inactive) | -0.123 (inactive) | -0.022 (inactive) | 0.226 (inactive) | -0.018 (inactive) | 0.014 (inactive) | 0.081 (inactive) | -0.028 (inactive) | -0.028 (inactive) | -0.079 (inactive) | 0.014 (inactive) | 0.003 (inactive) | 0.011 (inactive) | 0.041 (inactive) | -0.041 (inactive) | 0.151 (inactive) | -0.036 (inactive) | -0.01 (inactive) | -0.046 (inactive)
14 | MAD2L2 (UniProt Q9UI95) | -0.028 (inactive) | 0.246 (inactive) | 0.013 (inactive) | -0.065 (inactive) | 0.044 (inactive) | 0.089 (inactive) | -0.036 (inactive) | -0.051 (inactive) | 0.079 (inactive) | -0.006 (inactive) | -0.026 (inactive) | 0.051 (inactive) | 0.033 (inactive) | 0.06 (inactive) | 0.064 (inactive) | -0.069 (inactive) | 0.022 (inactive) | 0.04 (inactive) | 0.135 (inactive) | -0.006 (inactive)
15 | MCMBP (UniProt Q9BTE3) | -0.029 (inactive) | 0.019 (inactive) | -0.007 (inactive) | 0.006 (inactive) | -0.026 (inactive) | 0.043 (inactive) | 0.035 (inactive) | -0.032 (inactive) | 0.02 (inactive) | 0.015 (inactive) | 0.035 (inactive) | -0.078 (inactive) | 0.029 (inactive) | 0.041 (inactive) | -0.003 (inactive) | -0.001 (inactive) | 0.074 (inactive) | 0.005 (inactive) | 0 (inactive) | 0.011 (inactive)
16 | MAP4K5 (UniProt Q9Y4K4) | 0.185 (inactive) | -0.011 (inactive) | 0.23 (inactive) |  | -0.069 (inactive) | 0.014 (inactive) | 0 (inactive) | -0.007 (inactive) | 0.01 (inactive) |  | 0.045 (inactive) | -0.021 (inactive) | 0.068 (inactive) | 0.125 (inactive) | -0.006 (inactive) | 0.009 (inactive) | -0.191 (inactive) | -0.027 (inactive) | 0.189 (inactive) | 0.086 (inactive)
